# Tested on: HL-1
# Assay: cardiomyocyte survival under oxidative or metabolic stress – cell-based, panel, H9c2 and HL-1, ATP luminescence, set 2, SAR follow-up (AID 651871);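 further: cells exposed to stressor for 2 h before ATP readout; reference of the scale not given here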
# Conditions: H9c2/HL-1 cardiomyocytes, 2-deoxyglucose stress, with 2-deoxyglucose, run 5, at 19.8 µM (top of the series)
compound,measurement,value
COc1ccc2c(c1OC)C(=O)N1c3ccccc3C(=O)N(Cc3cccc(Cl)c3Cl)C21 (stereo unspecified),activity (protection/inhibition),51.6%
